The structures appear in SMILES notation. Records with an inconclusive call do not appear. Entries that show only a call come without a potency. The source made the active and inactive calls. Calls come from the whole dose curve; as a rule, active = well fitted activation curve with a large enough effect; inconclusive = small, poorly fitted or top-dose-only effect; inactive = flat fitted curve, though single readings scatter.
Potency is the fitted concentration of half-maximal effect.

In the assay the target is Relaxin receptor 2 (Homo sapiens) (UniProt Q8WXD0). As to the kind of experiment: qHTS Assay for Agonists of the Relaxin Receptor RXFP1: RXFP2 Hit Validation. Note: nearly all actives have a fitted effect of over 65% in size. The following applies: HEK293 RXFP2 cAMP TR-FRET, 30 min; series mostly up to 44.7 µM. From the text: NIH Chemical Genomics Center [NCGC] NIH Molecular Libraries Probe Production Centers Network [MLPCN] MLPCN Grant: R03 MH085705-01A1 Assay Submitter (PI): Alexander Agoulnik NCGC Assay Overview: The relaxin hormone is involved in the variety of biological functions in normal tissues and diseases. The role of relaxin is well-established in female reproduction and parturition, mammary gland and endometrial development, maintenance of myometrial quiescence during pregnancy. Relaxin signaling through its G protein-coupled receptor (GPCR) RXFP1 results in ECM remodeling through regulation of collagen deposition, cell invasiveness, proliferation and overall tissue homeostasis. […] Recombinant human relaxin (rhRlx) is currently being tested in clinical trials as a protective agent in congestive heart failure, in treating severe preeclampsia, and as an anti-fibrotic agent in systemic sclerosis. Upon relaxin binding RXFP1 activation leads to the activation of adenylate cyclase (AC) via Gs. cAMP will activate PKA, which phosphorylates many signaling proteins. Thus, detection of cAMP increase is an easy and reliable indication of relaxin receptor activation. To screen for agonists of the relaxin receptor, a HEK293T cell line stably transfected with RXFP1 was used. RXFP1 activation was assayed by changes in cAMP levels as detected with a time-resolved fluorescence energy transfer (TR-FRET) cAMP detection kit. This assay measures activation of a cell expressing RXFP2, another GPCR targeted by relaxin, to determine the selectivity of compounds for RXFP1.
Relaxin receptor 2 (Homo sapiens), sequence (Q8WXD0 whole entry, looked up): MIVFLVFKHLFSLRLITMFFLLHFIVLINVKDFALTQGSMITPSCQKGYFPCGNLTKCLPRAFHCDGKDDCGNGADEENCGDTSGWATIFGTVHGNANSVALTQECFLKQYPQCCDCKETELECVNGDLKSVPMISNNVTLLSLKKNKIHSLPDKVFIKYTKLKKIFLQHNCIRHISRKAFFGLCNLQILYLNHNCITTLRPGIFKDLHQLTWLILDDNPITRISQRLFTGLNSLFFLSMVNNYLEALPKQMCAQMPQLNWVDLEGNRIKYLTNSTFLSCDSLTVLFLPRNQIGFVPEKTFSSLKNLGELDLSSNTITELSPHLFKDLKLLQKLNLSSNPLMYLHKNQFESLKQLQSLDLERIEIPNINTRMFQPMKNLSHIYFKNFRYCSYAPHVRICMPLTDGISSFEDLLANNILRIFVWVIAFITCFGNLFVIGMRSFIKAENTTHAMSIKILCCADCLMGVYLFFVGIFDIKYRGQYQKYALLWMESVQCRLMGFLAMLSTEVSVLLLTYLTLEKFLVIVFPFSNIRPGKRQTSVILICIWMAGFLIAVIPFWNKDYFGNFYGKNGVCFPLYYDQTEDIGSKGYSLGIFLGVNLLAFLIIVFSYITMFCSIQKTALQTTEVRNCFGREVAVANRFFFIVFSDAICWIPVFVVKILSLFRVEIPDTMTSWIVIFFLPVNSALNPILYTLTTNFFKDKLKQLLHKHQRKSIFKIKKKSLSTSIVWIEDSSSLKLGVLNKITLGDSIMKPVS
NCGC Assay Protocol Summary: This is a cell-based assay for cAMP second messenger response to screen for agonists of the RXFP2 receptor. The assay was conducted in the presence of a PDE4 inhibitor (Ro 20174). The cells were lysed and the cAMP levels were measured with a TR-FRET cAMP kit. Presence of cAMP in the cell lysate disrupts binding between the cryptate-labeled anti-cAMP and d2-labeled cAMP pair, leading to a decrease in the TR-FRET signal. Data were normalized to the controls for basal activity (buffer only) and 100% activity (29 nM porcine relaxin). The EC50 values were determined from concentration-response data modeled with the standard Hill equation 1536-well assay protocol for the HEK293 RXFP2 cAMP assay: (1) Add 3 ul HEK293 RXFP2 cell culture. 2000 cells/well in DMEM/F12, 10% FBS, 1x Pen/Strep (dispensed offline with MultiDrop Combi). (2) Incubate 16-24 hr at 37C, 5% CO2. (3) Add 1 ul 400uM Ro20174 in DPBS, 0.05% BSA, 0.005% Tween 20. (3) Add 23 nl compounds in DMSO solution. Final concentration was 0.5 - 58 uM. (4) Incubate 30 min at 37C, 5% CO2. (5) Add 1 ul cAMP-d2 in lysis buffer (HTRF cAMP HiRange kit, CisBio). (6) Add 1 ul anti-cAMP antibody-cryptate in lysis buffer (HTRF cAMP HiRange kit, CisBio). […]
Take `Nc1ncc2[nH]cnc2n1`: the Potency is 17.4 µM (active).

With `CCNC(=O)[C@H]1O[C@@H](n2cnc3c(N)ncnc32)[C@H](O)[C@@H]1O`, the Potency is 0.974 µM (active).

Consider `CCC(Oc1cc(Cl)ccc1Cl)C(=O)N1CCC2(CC1)OCCO2` (centres undefined), for which the Potency entry was “inactive”.

In the case of `O=C(O)c1sc2cc(Cl)ccc2c1Cl`, the Potency result was “inactive”.

Source of the values: PubChem BioAssay AID489043 (National Center for Advancing Translational Sciences (NCATS), 2010).
